Sampled rows, rich in hits. Any-hit rate of the full collection: about 2.3%.
Bcl-xL primary: inhibitors of human Bcl-xL. Q07817. GST-Bcl-xL / FITC-Bim BH3 peptide fluorescence polarization. inhibition, % at 10.9 µM. 320,000 tested, 0.7% active. AID 2129;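 active means inhibition above the mean of all tested compounds plus 3 SD, cutoff set per campaign, cut at about 30% in these data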;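 further: inhibitors lower millipolarization by displacing the labeled peptide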
Target sequence (Q07817 whole entry, looked up): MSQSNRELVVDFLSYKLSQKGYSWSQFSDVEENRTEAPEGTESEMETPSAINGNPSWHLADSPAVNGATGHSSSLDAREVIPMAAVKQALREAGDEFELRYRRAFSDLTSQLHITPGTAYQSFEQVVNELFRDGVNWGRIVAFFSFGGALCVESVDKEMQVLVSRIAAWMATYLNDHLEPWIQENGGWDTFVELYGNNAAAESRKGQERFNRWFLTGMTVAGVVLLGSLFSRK
Mcl-1 Bim block: inhibitors of Bim-Mcl-1 interaction, human | Bead-based flow cytometry, Bim peptide-Mcl-1 binding | 190,000 tested, 0.1% active | Q07820 | inhibition, % at 10 µM; in the data active means inhibition above about 40%
Target sequence (Q07820 whole entry, looked up): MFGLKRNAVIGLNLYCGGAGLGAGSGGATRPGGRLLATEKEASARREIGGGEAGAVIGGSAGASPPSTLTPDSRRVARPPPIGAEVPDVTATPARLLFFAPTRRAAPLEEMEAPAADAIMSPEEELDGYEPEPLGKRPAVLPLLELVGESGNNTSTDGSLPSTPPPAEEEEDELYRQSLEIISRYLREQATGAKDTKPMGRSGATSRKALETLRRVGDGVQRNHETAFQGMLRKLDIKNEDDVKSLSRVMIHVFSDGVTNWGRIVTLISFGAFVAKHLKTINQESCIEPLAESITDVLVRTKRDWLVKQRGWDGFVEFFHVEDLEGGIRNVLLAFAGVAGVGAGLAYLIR
Mcl1-Bid inh: Mcl-1/Bid interaction inhibition | AID 1021 | TR-FRET Mcl-1/Bid-Dy647 peptide binding, 1536-well | 220,000 tested, 0.97% active | inhibition, % at 21.7 µM;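 active means compounds that cut the binding signal by more than half at the single screening dose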;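 further: His-tagged Mcl-1 with europium anti-His antibody binding Bid BH3 peptide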
GLD-1 RNA inh: GLD-1-TGE RNA interaction inhibition (C. elegans); 320,000 tested, 0.44% active; inhibition, % at 5.96 µM; Q17339; purified GLD-1 + fluorescein TGE RNA, fluorescence polarization;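 active means percent inhibition above a per-plate cutoff, the plate mean of test compounds plus 3 SD, cut at about 30% in these data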
Mcl1-Noxa inh: disrupts binding of human Mcl-1 to Noxa peptide; TR-FRET Mcl-1/Noxa peptide binding, 2 h; inhibition, % at 21.7 µM; Q07820; 220,000 tested, 1.5% active;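 active means compounds that cut the protein-peptide binding signal by more than 50% relative to plate controls in a single-dose test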;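 further: His-tagged Mcl-1 with rhodamine Noxa BH3 peptide and terbium anti-His antibody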
MCL1-BIM inh: MCL1-BIM-BH3 interaction inhibition (human) | Q07820 | GST-MCL1 / FITC-Bim-BH3 fluorescence polarization | inhibition, % at 10.9 µM | 320,000 tested, 0.68% active | AID 2057;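 active means inhibition above the mean inhibition of all tested compounds plus 3 SD, set per campaign, cut at about 40% in these data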;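 further: higher means more loss of mP so more displacement of Bim peptide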
Hits are given with their value; – = inactive; · = not tested or not shown.

SMILES | Bcl-xL primary | Mcl-1 Bim block | Mcl1-Bid inh | GLD-1 RNA inh | Mcl1-Noxa inh | MCL1-BIM inh
CN1CCN(CC(=O)NC2CCCCC2)CC1 | – | – | 54 | – | – | –
C=CCn1c(C)c(/C=C/c2cc[n+](C)cc2)c2ccccc21 | – | · | · | 74.2 | · | –
Cc1nnc2ccc(-c3ccc(NS(C)(=O)=O)cc3)nn12 | – | – | – | – | – | –
CCCCn1c(C23CC4CC(CC(C4)C2)C3)n[nH]c1=S | – | · | · | – | · | –
CC(C)n1nccc1NC(=O)Nc1ccccc1 | – | · | · | – | · | –
COc1ccc(CN2CCN(C(=O)CCC(=O)c3ccc(C)s3)CC2)cc1OC | – | · | · | – | · | –
CC(C)(C)C(=O)Nc1ccc(N2CCCC2)cc1 | – | – | – | – | 56.5 | –
COc1ccc(C(=O)OCC(=O)N(C)C2CCS(=O)(=O)C2)cc1Br (centres undefined) | – | · | · | – | · | –
O=C(CNC(=O)c1ccc(S(=O)(=O)N2CCCC2)cc1)N/N=C/c1ccc(Cl)cc1Cl | – | 98.0 | – | – | – | –
CCCSC1=N/C(=C\c2ccc([N+](=O)[O-])o2)C(=O)S1 | · | – | – | · | 79 | ·
O=C1NC(=S)S/C1=C\c1ccc(SCc2ccco2)o1 | 66 | – | 62 | – | 98 | 75
CCCCN(C(=O)CSc1nnc(-c2ccc(OC)cc2)n1C(C)C)c1c(N)n(Cc2ccccc2)c(=O)[nH]c1=O | – | – | – | – | 62 | –
CCN1/C(=C/c2cc[n+](C)cc2)C=Cc2cc(C)ccc21 | – | – | – | – | 56 | –
N#CC(=C=[N-])C1=C(C#N)C(c2ccccc2F)C([n+]2ccccc2)C(O)(C2CC2)N1 (centres undefined) | – | – | – | – | – | –
Cc1cccc(NC(=O)CSc2nnc(CSc3nc(C)cc(C)n3)o2)c1 | 31.0 | – | – | – | – | –
COc1ccc(Nc2nc(C)c3ccccc3n2)cc1 | – | – | 102 | – | – | –
O=C(Cn1c(-c2ccccc2)noc1=O)N1CCC(Cc2ccccc2)CC1 | – | 40 | – | – | – | –
COC(=O)c1ccc2c(c1O)C(=O)c1ccccc1C2=O | – | – | – | – | 58 | –
O=C(O)CCCCCN1C(=O)/C(=C\c2ccncc2)SC1=S | – | – | – | – | – | –
COc1ccc2cc3cc(C(=O)NCc4ccco4)oc3nc2c1 | – | – | – | – | – | –
COc1ccccc1N(C(=O)CNC(=O)c1ccco1)C(C(=O)NC1CCCCC1)c1ccncc1 (centres undefined) | – | · | · | – | · | –
Cc1c(C(=O)OCc2ccccc2)[nH]c2c1C(=O)CC(c1ccco1)C2 (centres undefined) | – | – | 72 | – | 61 | –
COc1ccc(NC2CCN(C3CC(=O)N(c4ccc(F)c(Cl)c4)C3=O)CC2)cc1 (centres undefined) | – | – | – | – | 56.0 | –
C[C@]12C(=O)N(c3ccc(Cl)cc3)C(=O)N1[C@@H]1c3ccccc3OC[C@@H]1[C@H]2c1ccccc1 | – | · | · | – | · | –
NC(=O)C1CN(C(=O)c2cccc(S(=O)(=O)N3CCc4ccccc43)c2)c2ccccc2O1 (centres undefined) | – | · | · | – | · | –
SMILES | Bcl-xL primary | Mcl-1 Bim block | Mcl1-Bid inh | GLD-1 RNA inh | Mcl1-Noxa inh | MCL1-BIM inh
O=S(=O)(/C=C/c1ccccc1)N1CCOCC1 | – | · | · | – | · | –
Cc1[nH]n(-c2ccc(Br)cc2)c(=O)c1C=Nc1ccc(S(=O)(=O)Nc2nccs2)cc1 | – | – | – | – | 79 | –
O=[N+]([O-])c1cccc(S(=O)(=O)Nc2nc3ccccc3nc2Nc2cccc(S(=O)(=O)N3CCCCC3)c2)c1 | · | – | 99 | · | 73 | ·
Cc1sc2ncnc(OCC(=O)Nc3ccc4c(c3)OCCO4)c2c1C | – | – | 99 | – | – | –
CN(C)CCCNCC(=O)Nc1ccccc1N1CCOCC1 | – | – | 62 | – | – | –
CC(=O)Nc1cccc(-c2csc(Nc3ncccn3)n2)c1 | · | – | – | · | – | ·
Cc1[nH]c2ccccc2c1/C=C/c1cc[n+](C)cc1 | · | – | – | · | – | ·
Cc1ccc(SCC(=O)OCC(=O)N(C)CC(=O)Nc2ccccc2Cl)cc1C | – | · | · | – | · | –
CCCCN(C(=O)CSc1nnc(-c2ccccc2OC)n1C)c1c(N)n(Cc2ccccc2)c(=O)[nH]c1=O | – | – | – | – | – | –
C=CCn1c(SCC(=O)Nc2sccc2C(N)=O)nc2ccccc2c1=O | – | – | – | – | – | –
O=c1c2cc(N3CCOCC3)ccc2[nH]c(=S)n1Cc1ccc(Cl)cc1 | – | – | – | – | – | –
O=C(OC1CCc2ccccc2C1=O)c1ccccc1O (centres undefined) | – | – | 54 | – | – | –
COc1ccc(-c2ccc(CCC(=O)O)n2NC(=O)c2cccs2)cc1 | – | – | – | – | – | –
Cc1ccc(N2CC(C(=O)Nc3ccc(N(C)C)cc3)CC2=O)cc1C (centres undefined) | – | – | – | – | 75 | –
CCn1c(SCC(=O)Nc2ccc(-c3nc4ccc(C)cc4s3)cc2)nnc1-c1ccccc1 | – | – | 66 | – | 66 | –
Nc1cccc(Nc2ccccc2)c1 | 50 | – | – | – | – | –
Clc1nc(Cl)nc(N(c2ccccc2)c2ccccc2)n1 | – | – | 51 | – | – | –
O=[N+]([O-])c1ccc2nc(-c3cccnc3)[nH]c2c1 | – | · | · | – | · | –
Cc1ccc(C(=O)O)cc1NC(=O)CSc1nnc(-c2ccccc2F)n1C1CCCCC1 | · | · | · | – | · | ·
CCC1=NN2C(=N)/C(=C\c3ccc(SCc4ccco4)o3)C(=O)N=C2S1 | – | – | – | – | 64 | –
Cc1ccc2nc(N3C(=O)C(O)=C(C(=O)c4cc5ccccc5o4)C3c3cccs3)sc2c1 (centres undefined) | – | – | – | – | 70 | –
COc1ccc2c(=O)c3c(=O)n(-c4ccc(C)cc4)c(-c4ccccc4)nc3oc2c1 | – | · | – | – | 81 | –
CCOc1ccc(Nc2cc(C)c3ccccc3n2)cc1 | – | · | · | – | · | –
CCCC(C)NC(=O)C1c2ccccc2Oc2ccccc21 (centres undefined) | – | · | · | – | · | –
CC(=O)C1=C(O)C(=O)N(Cc2ccccc2)C1c1ccc([N+](=O)[O-])cc1 (centres undefined) | – | · | · | – | · | –
SMILES | Bcl-xL primary | Mcl-1 Bim block | Mcl1-Bid inh | GLD-1 RNA inh | Mcl1-Noxa inh | MCL1-BIM inh
FC(F)(F)c1nc(-c2cccs2)ncc1-c1nnnn1-c1ccc(Cl)cc1 | – | – | 65 | – | – | –
COc1ccc(CNS(=O)(=O)c2ccc3c(c2)NC(=O)C(C)S3)cc1 (centres undefined) | – | · | · | – | · | –
CN(C(=O)C1CCC(=O)N(CCc2ccc(Cl)cc2)C1)C1CCOCC1 (centres undefined) | – | · | · | – | · | –
CCn1c(SCC(=O)Nc2nc(-c3ccc(C)cc3)cs2)nnc1-c1ccccc1 | – | – | – | – | – | –
CC1(C)Cc2c(c(-c3ccco3)nc3sc4c(NCC5CCCO5)ncnc4c23)CO1 (centres undefined) | – | – | – | – | 51 | –
CCc1nc2oc3cc(OC)ccc3c(=O)c2c(=O)n1-c1ccccc1 | – | – | – | – | – | –
CC(=O)Nc1nonc1-c1nc2ccccc2n1N(C(C)=O)C(C)=O | – | – | – | – | 52 | –
CCOC(=O)c1ccc(N2NC(=O)/C(=C/c3ccc(OC(=O)c4ccco4)c(OC)c3)C2=O)cc1 | – | – | – | – | 56 | –
